Measured values reported in PubChem BioAssay (NCATS).
Several values for one entry are separate records, joined by “and”; a condition that tells them apart may be missing. Equal values may be shown once. Unmarked numbers belong to inactive results. Records with an inconclusive call do not appear. Activity calls are given as the source filed them. Unless noted, calls follow the shape of the dose curve; as a rule, active = well fitted activation curve with a large enough effect; inconclusive = small, poorly fitted or top-dose-only effect; inactive = flat fitted curve, though single readings scatter.

Columns and labels:
[1] = qHTS assay for small molecule agonists of the antioxidant response element (ARE) signaling pathway (AID 651741; active = well fitted activation curve with a large enough effect in the signal ratio; the % refers to the signal ratio; also: potency is read from the fitted curve at half-maximal effect; as to activation: % of control where 0% means no effect)
Outline: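 Beta-lactamase reporter expression driven by the antioxidant response element in HepG2 cells was detected by fluorescence with LiveBLAzer B/G FRET substrate (2 h, room temperature) following 16 h compound treatment at 37 C.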

[2] = qHTS assay for small molecule activators of the nuclear factor-kappa B (NF-kB) signaling pathway (AID 651749; active = well fitted activation curve with a large enough effect in the signal ratio; the % refers to the signal ratio; also: series mostly up to about 77 µM; % of control where 0% means no effect); details: NF-kB-bla ME-180 cells, beta-lactamase FRET ratio, 16 h; hits give high values
Outline: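 Beta-lactamase reporter expression, controlled by NF-kB response elements in ME-180 cells, was quantified fluorometrically via FRET disruption; cells at 2,000/well had been incubated with 23 nL test compound for 16 hr.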

[3] = qHTS assay for environmental chemicals that activate the Aryl hydrocarbon Receptor (AhR) signaling pathway (AID 651777); details: 1A2-DRE human hepatoma cells, luciferase, 24 h; hits give high values; also: % of control where 0% means no effect; nearly all actives have a fitted effect of over 15% in size
Outline: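 Following a 24 hr incubation with test chemicals at 37 C and 5% CO2, 1A2-DRE human hepatoma cells received One-Glo reagent; after 30 min at room temperature, luciferase output reflected CYP1A2 induction via AhR.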

[4] = molecular target: Peroxisome proliferator-activated receptor alpha (Homo sapiens) (UniProt Q07869); experiment: qHTS assay for small molecule agonists of the peroxisome proliferator-activated receptor alpha (PPARalpha) signaling pathway (AID 651778); details: PathHunter PPARalpha complementation, chemiluminescence, 6 h; hits give high values; also: % of control where 0% means no effect
Sequence of Peroxisome proliferator-activated receptor alpha (Homo sapiens) (Q07869 whole entry, looked up): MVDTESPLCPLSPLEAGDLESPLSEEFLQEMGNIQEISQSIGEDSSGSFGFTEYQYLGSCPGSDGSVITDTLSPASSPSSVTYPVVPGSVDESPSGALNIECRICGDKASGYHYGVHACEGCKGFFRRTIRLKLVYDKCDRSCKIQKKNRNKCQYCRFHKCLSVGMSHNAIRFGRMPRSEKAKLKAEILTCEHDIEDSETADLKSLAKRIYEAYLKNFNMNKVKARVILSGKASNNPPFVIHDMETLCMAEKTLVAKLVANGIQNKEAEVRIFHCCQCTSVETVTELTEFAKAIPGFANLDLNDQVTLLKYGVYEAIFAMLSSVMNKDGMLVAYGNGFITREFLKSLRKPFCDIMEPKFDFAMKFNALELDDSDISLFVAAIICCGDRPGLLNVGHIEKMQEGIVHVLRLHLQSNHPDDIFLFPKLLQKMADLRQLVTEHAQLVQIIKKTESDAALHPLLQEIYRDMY
Outline: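 Cells plated at 2,000/well and held overnight at 37 C, 5% CO2, then compound added by pin tool for 6 hr; after PathHunter detection reagent and 60 min at room temperature, chemiluminescence from enzyme complementation was read.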

[5] = qHTS assay for small molecule activators of the p53 signaling pathway (AID 651743; active = well fitted activation curve with a large enough effect in the signal ratio, not every such curve was filed as active; the % refers to the signal ratio; also: series mostly up to about 92 µM; % of control where 0% means no effect); details: HCT-116 p53RE-bla, beta-lactamase FRET ratio, 16 h; hits give high values
Outline: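 Here HCT-116 cells with an integrated p53-responsive beta-lactamase gene were incubated with compounds (16 hours, 37 C) after a 5-hour plating period; beta-lactamase activity was detected as fluorescence intensity via B/G FRET substrate.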

[6] = S16 Schwann cell PMP22 intronic element beta-lactamase assay (AID 624044; calls by dose curve;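 also: 0% = DMSO and -100% = potassium clavulanate positive control; nearly all actives have a fitted effect of over 15% in size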)
Outline: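 Beta-lactamase reporter under a PMP22 intronic regulatory element in stable S16 rat Schwann cells; 24 h compound exposure. 460 nm blue signal normalized between DMSO (0%) and potassium clavulanate, with 535 nm FRET tracking viability; curves classed by r2 and response.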

[7] = qHTS assay for small molecule disruptors of the mitochondrial membrane potential - 1 hr assay (AID 651754; calls by dose curve; also: nearly all actives have a fitted effect of over 35% in size; also: potency is read from the fitted curve at half-maximal effect)
Outline: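 In this qHTS format, a 1 hr compound treatment of HepG2 cells precedes Mito-MPS staining, and membrane potential is judged from aggregate (red) against monomer (green) fluorescence intensity.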

[8] = qHTS assay for small molecule disruptors of the mitochondrial membrane potential - 5 hr assay (AID 651755; calls by dose curve; also: nearly all actives have a fitted effect of over 40% in size; also: potency is read from the fitted curve at half-maximal effect)
Outline: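 Seed HepG2 overnight, add compound, incubate 5 hr at 37C and 5% CO2, stain 30 min with Mito-MPS, then measure monomer (490/535 nm) and aggregate (540/590 nm) fluorescence.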

[9] = molecular target: Tumor necrosis factor (Homo sapiens) (UniProt P01375); experiment: qHTS assay to identify small molecules that stimulate Tumor Necrosis Factor-alpha (TNF-alpha) secretion (AID 651757; active = well fitted curve in the direction sought with a large enough effect in the signal ratio; the % refers to the signal ratio; also: 0% is about no effect)
Sequence of Tumor necrosis factor (Homo sapiens) (P01375 whole entry, looked up): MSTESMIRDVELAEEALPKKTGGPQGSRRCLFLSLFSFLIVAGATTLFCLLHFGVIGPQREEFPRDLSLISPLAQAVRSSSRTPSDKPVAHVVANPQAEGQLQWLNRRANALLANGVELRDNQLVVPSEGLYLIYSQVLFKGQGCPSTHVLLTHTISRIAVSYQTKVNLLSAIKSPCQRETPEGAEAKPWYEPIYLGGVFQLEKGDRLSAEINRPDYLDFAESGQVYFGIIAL
Outline: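 Using 3000 THP-1 cells per well, compounds and controls were applied for 17 hrs at 37 C. Detection followed with two labeled anti-TNF-alpha antibodies (cryptate donor, XL665 acceptor) for 3 hr at room temperature, measured by TR-FRET.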

[10] = qHTS assay to identify small molecules that stimulate interleukin-8 (IL-8) secretion (AID 651758; active = well fitted activation curve with a large enough effect in the signal ratio; the % refers to the signal ratio; also: 0% is about no effect)
Outline: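 Quantitative HTS in THP-1 monocytic cells at 2000 cells per well, with 16 hrs compound incubation at 37 C. IL-8 in the medium was then quantified by HTRF immunoassay, read after 1-3 hrs at room temperature.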

Row | SMILES | Potency [1] | activation [2] | activation [3] | max response [4] | activation [5] | outcome [6] | Potency [7] | Potency [8] | outcome [9] | outcome [10]
1 | COC(=O)c1ccc(O)cc1 | 19.3 µM (active) | -2.57% | 7.25% | -1.49% |  |  |  |  |  | 
2 | CC[N+](CC)(CC(=O)Nc1c(C)cccc1C)Cc1ccccc1 | inactive |  | 0.016% | 1.81% | -6.37% |  |  |  |  | 
3 | CC1CC(OC(=O)c2ccccc2O)CC(C)(C)C1 (centres undefined) |  | -1.08% | 2.34% | -1.84% | -6.41% | inactive | inactive | inactive | inactive | 
4 | O=C(O)CCCCC1CCSS1 (centres undefined) | 48.6 µM (active) and 37.6 µM (active) | -0.268% and -2.59% | 1.47% and -0.721% | -5.44% and -4.99% | -5.57% and 16.2% |  |  |  | inactive | inactive
5 | NC(N)=NS(=O)(=O)c1ccc(N)cc1 |  |  |  |  |  | inactive |  |  |  | 
6 | C=CCNC(N)=S | inactive | -0.527% | 0.627% | -1.33% | -1.91% |  |  |  | inactive | inactive
7 | O=C1c2cccc(O)c2C(=O)c2c(O)cccc21 | 29.8 µM (active) | -0.734% | 5.57% | -5.75% | 3.77% | inactive | 4.73 µM (active) | 7.5 µM (active) | inactive | 
8 | O=C1C(c2[nH]c3ccccc3c2O)=Nc2ccccc21 | 47.3 µM (active) | -0.0626% |  | -5.35% | -4.39% | inactive |  |  | inactive | 
9 | CCCCOC(=O)c1ccc(N)cc1 |  | -0.245% | 13% | -1.13% | -1.05% | inactive | inactive | inactive | inactive | inactive
10 | Cc1c(C(=O)NCCO)[n+](=O)c2ccccc2n1[O-] |  | -3.75% | -0.247% | -1.31% | 3.58% |  |  |  |  | 
11 | CC(C)=CCC/C(C)=C/CO | inactive | -0.602% | -0.426% | -2.93% | -2.29% | inactive |  |  |  | 
12 | COc1ccc(O)cc1 | inactive | 0.533% | 0.2% | -1.68% | 1.27% |  |  |  | inactive | 
13 | Cc1c(N(C)C)c(=O)n(-c2ccccc2)n1C | inactive | 1.01% and 2.73% | -1.03% and 1.07% | -3.72% and 2.35% |  | inactive | inactive | inactive | inactive | 
14 | CC(=O)Nc1ccccc1 |  | -0.999% | -1.4% | -5.14% |  |  |  |  | inactive | 
15 | Cc1ccsc1C(=CCCN1CCC[C@@H](C(=O)O)C1)c1sccc1C |  |  |  |  |  | inactive |  |  |  | 
16 | O=C(c1ccccc1)C(O)c1ccccc1 (centres undefined) | inactive | -2.35% and -0.255% | -1.25% and 2.53% | -1.85% and -1.14% |  |  |  |  | inactive | 
17 | C[C@@H](N)C(=O)O |  |  |  |  |  | inactive |  |  |  | 
18 | CCCCCC(N)=O | inactive | 0.129% | -0.0681% | -2.19% | 0.75% |  |  |  | inactive | 
19 | OC[C@@H](O)[C@@H](O)[C@H](O)[C@H](O)CO |  | -2.19% | -0.115% | -1.72% | -0.611% |  |  |  |  | 
20 | FC(F)(F)C(Cl)Br (centres undefined) |  |  | 0.539% | -5.56% | -1.4% |  |  |  | inactive | inactive
21 | CCCCCCCC(=O)OCC(COC(=O)CCCCCCC)OC(=O)CCCCCCC |  |  | -1.98% | 4.51% | -2.91% |  |  |  | inactive | 
22 | Cc1cc(O)cc(C)c1Cl | 10.9 µM (active) | -0.418% |  | -0.107% |  | inactive |  |  |  | 
23 | Cc1cc(=O)[nH]c(=S)[nH]1 |  | -0.135% | -0.745% | -5.54% | -1.35% |  |  |  | inactive | inactive
24 | Cc1cc(C)nc(NS(=O)(=O)c2ccc(N)cc2)n1 | inactive |  | -1.73% and 0.131% | -5.72% and -2.38% | -3.59% and 3.14% |  |  |  | inactive | 
